Columns and labels:
PKM = test system: PKM; design: species or system human, MV4-11 + K-562 + COLO205 + SK-N-BE2 + OVCAR-8; conditions: read-out: apparent Kd; compound concentrations: 100 nM and 1000 nM (sheet 'Samples'), CATDS: 1; n = 1
PRKCI = test system: PRKCI; design: species or system human, MV4-11 + K-562 + COLO205 + SK-N-BE2 + OVCAR-8; conditions: read-out: apparent Kd; compound concentrations:100 nM and 1000 nM (sheet 'Samples'); n = 1
PRKD1 = test system: PRKD1; design: species or system human, MV4-11 + K-562 + COLO205 + SK-N-BE2 + OVCAR-8; conditions: read-out: apparent Kd; compound concentrations:100 nM and 1000 nM (sheet 'Samples'); n = 1
RIPK3 = test system: RIPK3; design: species or system human, MV4-11 + K-562 + COLO205 + SK-N-BE2 + OVCAR-8; conditions: read-out: apparent Kd; compound concentrations: 100 nM and 1000 nM (sheet 'Samples'), CATDS: 0.41855483652365999; n = 1
SMC4 = test system: SMC4; design: species or system human, MV4-11 + K-562 + COLO205 + SK-N-BE2 + OVCAR-8; conditions: read-out: apparent Kd; compound concentrations: 100 nM and 1000 nM (sheet 'Samples'), CATDS: 0.57123951593094102; n = 1
PRKG1 = test system: PRKG1; design: species or system human, MV4-11 + K-562 + COLO205 + SK-N-BE2 + OVCAR-8; conditions: read-out: apparent Kd; compound concentrations:100 nM and 1000 nM (sheet 'Samples'); n = 1
PRKCQ = test system: PRKCQ; design: species or system human, MV4-11 + K-562 + COLO205 + SK-N-BE2 + OVCAR-8; conditions: read-out: apparent Kd; compound concentrations: 100 nM and 1000 nM (sheet 'Samples'), CATDS: 1; n = 1
PRKAG1 = test system: PRKAG1; design: species or system human, MV4-11 + K-562 + COLO205 + SK-N-BE2 + OVCAR-8; conditions: read-out: apparent Kd; compound concentrations:100 nM and 1000 nM (sheet 'Samples'); n = 1
PRKAG2 = test system: PRKAG2; design: species or system human, MV4-11 + K-562 + COLO205 + SK-N-BE2 + OVCAR-8; conditions: read-out: apparent Kd; compound concentrations:100 nM and 1000 nM (sheet 'Samples'); n = 1
SMC2 = test system: SMC2; design: species or system human, MV4-11 + K-562 + COLO205 + SK-N-BE2 + OVCAR-8; conditions: read-out: apparent Kd; compound concentrations: 100 nM and 1000 nM (sheet 'Samples'), CATDS: 0.46661242360410599; n = 1
PTK2 = test system: PTK2; design: species or system human, MV4-11 + K-562 + COLO205 + SK-N-BE2 + OVCAR-8; conditions: read-out: apparent Kd; compound concentrations: 100 nM and 1000 nM (sheet 'Samples'), CATDS: 1; n = 1
PRKCZ = test system: PRKCZ; design: species or system human, MV4-11 + K-562 + COLO205 + SK-N-BE2 + OVCAR-8; conditions: read-out: apparent Kd; compound concentrations:100 nM and 1000 nM (sheet 'Samples'); n = 1
PRKX;PRKY = test system: PRKX;PRKY; design: species or system human, MV4-11 + K-562 + COLO205 + SK-N-BE2 + OVCAR-8; conditions: read-out: apparent Kd; compound concentrations: 100 nM and 1000 nM (sheet 'Samples'), CATDS: 0.167379705383528; n = 1
SIK2 = test system: SIK2; design: species or system human, MV4-11 + K-562 + COLO205 + SK-N-BE2 + OVCAR-8; conditions: read-out: apparent Kd; compound concentrations: 100 nM and 1000 nM (sheet 'Samples'), CATDS: 1; n = 1
RET = test system: RET; design: species or system human, MV4-11 + K-562 + COLO205 + SK-N-BE2 + OVCAR-8; conditions: read-out: apparent Kd; compound concentrations:100 nM and 1000 nM (sheet 'Samples'); n = 1
DJA1 = test system: T1, DJA1; conditions: read-out: apparent Kd; compound concentrations:100 nM and 1000 nM (sheet 'Lestaurtinib' of Supplementary Table 1),run:Lestaurtinib_02482_R2,Plate:MR011; n = 1
T1 construct: gene DNAJA1

PIK3CG = conditions: read-out: apparent Kd; compound concentrations:100 nM and 1000 nM (sheet 'Lestaurtinib' of Supplementary Table 1),run:Lestaurtinib_02487_R1,Plate:MR012; n = 1
PIM1 = conditions: read-out: apparent Kd; compound concentrations:100 nM and 1000 nM (sheet 'Lestaurtinib' of Supplementary Table 1),run:Lestaurtinib_02487_R1,Plate:MR012; n = 1
PIP4K2C = conditions: read-out: apparent Kd; compound concentrations:100 nM and 1000 nM (sheet 'Lestaurtinib' of Supplementary Table 1),run:Lestaurtinib_02487_R1,Plate:MR012; n = 1
PKN3 = conditions: read-out: apparent Kd; compound concentrations:100 nM and 1000 nM (sheet 'Lestaurtinib' of Supplementary Table 1),run:Lestaurtinib_02487_R1,Plate:MR012; n = 1

Cn1cc(C2=C(c3cn(C)c4ccc(OCc5ccccc5)cc34)C(=O)NC2=O)c2ccccc21 [RO0317432-000]
potency estimated from few doses (PKM): 1860 nM

CCn1c(-c2nonc2N)nc2ccccc21 [SB-693162]
potency estimated from few doses (PRKCI): 2410 nM

Cc1cccc(-c2nc(Nc3ccc4c(cnn4C)c3)c3ccccc3n2)n1 [GW876731X]
potency estimated from few doses (PRKD1): 92.8 nM

c1ccc(Oc2ccc(Nc3ccnc4ccc(-c5ccccn5)cc34)cc2)cc1 [GW407034X]
potency estimated from few doses (RIPK3): 429 nM

CCCNC(=O)Nc1ccc(N(C)c2ccnc(NC3CC3)n2)cc1 [GW818933X]
potency estimated from few doses (SMC4): 1120 nM

CCn1c(-c2nonc2N)nc2cnc(Oc3cccc(NC(=O)c4ccc(N(C)C)cc4)c3)cc21 [GSK248233A]
potency estimated from few doses (PRKG1): 227 nM

CO/N=C(\c1ccccc1)c1cnn(-c2ccccc2)c1N [RO1163374-000]
potency estimated from few doses (PRKCQ): 2210 nM

COc1ccccc1-c1ccc2c(NC(=O)C3CC3)n[nH]c2n1 [SB-711239]
potency estimated from few doses (PRKAG1): 1190 nM
potency estimated from few doses (PRKAG2): 1270 nM

N#Cc1ccc(C(=O)c2cnn(-c3ccc(F)cc3)c2N)cc1 [RO1153198-000]
potency estimated from few doses (SMC2): 2040 nM

COc1cc2c(cc1Nc1nc(Nc3cccc(F)c3C(N)=O)c3cc[nH]c3n1)N(C(=O)CN1CCN(C(C)C)CC1)CC2 [GSK1751853A]
potency estimated from few doses (PTK2): 1210 nM

O=C(Nc1n[nH]c2cc(-c3cccs3)ccc12)C1CC1 [SB-731284]
potency estimated from few doses (PRKCZ): 1850 nM

CC1=C(C(=O)Nc2cc3cn[nH]c3cc2F)C(c2ccc(C(F)(F)F)cc2)CC(=O)N1 (centres unmarked) [GSK429286A]
potency estimated from few doses (PRKX;PRKY): 2000 nM

NS(=O)(=O)c1cccc(-c2cc3ccncc3cc2OCc2ccccc2)c1 [GSK980961A]
potency estimated from few doses (SIK2): 1600 nM

Cl.O=C(Nc1ccc(Oc2ccc3[nH]c(NC(=O)c4ccccc4)nc3c2)cc1)Nc1cc(C(F)(F)F)ccc1F [GW709042A]
potency estimated from few doses (RET): 1420 nM

Lestaurtinib
potency estimated from few doses (DJA1): 1330 nM
potency estimated from few doses (PIK3CG): 1570 nM
potency estimated from few doses (PIM1): 860 nM
potency estimated from few doses (PIP4K2C): 86.5 nM
potency estimated from few doses (PKN3): 755 nM

From article PMC11062922 (Nature Chemical Biology, 2023)
